# In PubChem BioAssay (NCATS):
# Results filed as inconclusive are left out. A call without a number means that no potency is given here. Unmarked numbers belong to inactive results. Active and inactive are the calls of the source. Calls follow the shape of the dose curve; as a rule, active = well fitted curve in the direction sought with a large enough effect; inconclusive = small, poorly fitted or top-dose-only effect, or another doubt; inactive = no such curve, though single readings can be large; an effect the other way counts as inactive or inconclusive.
# Tests used:
# [1] = NCATS anti-infectives library activity on HEK293 viability as a counter-qHTS vs the C. elegans viability qHTS (AID 1745854)
# Procedure, shortened: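 CellTiter-Glo luminescence, read on a CCD imager, scored viability of HEK293 cells after 24 hr compound exposure at 37C. Library tested in several concentrations, 1:5 steps, up to 41.7 uM; digitonin served as control.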
# [2] = Primary qHTS for inhibitors of nuclear receptor binding SET domain protein 2 (NSD2) in an RCH-ACV wild type WT cells (2C) (AID 1645877); also: nearly all actives have a fitted effect of over 70% in size
# [3] = Viability counterscreen for antagonist of constitutive androstane receptor (CAR) against the NCATS DSHEA and TCM libraries (AID 1794837);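 also: compound exposure lasted 24 h before viability reading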
# Procedure, shortened: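 Viability was measured by CellTiter-Fluor fluorescence (405/540 nm, 1 hr) in HepG2-CYP2B6-hCAR cells. Cells were co-treated 24 hr with 48 uM CITCO (final), antagonist mode, and test substances.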
# [4] = Viability counterscreen for agonist of constitutive androstane receptor (CAR) against the NCATS DSHEA and TCM libraries (AID 1794838);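 also: cells exposed to compound for 24 h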
# Procedure, shortened: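 Cell viability, from CellTiter-Fluor fluorescence (405/540 nm), was scored after a 24 h, 37C exposure of HepG2 cells carrying CYP2B6 reporter and hCAR to test substances in presence of 0.75 uM PK11195.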
# [5] = target: Nuclear receptor subfamily 1 group I member 3 (Homo sapiens) (UniProt Q14994); assay: Primary qHTS for agonist of constitutive androstane receptor (CAR) against the NCATS DSHEA and TCM libraries (AID 1794839);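 also: HepG2 cells expressing human CAR with a CYP2B6 reporter plus PK11195 antagonist; luciferase reporter luminescence read with ONE-Glo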
# Chain of Nuclear receptor subfamily 1 group I member 3 (Homo sapiens) (Q14994 whole entry, looked up): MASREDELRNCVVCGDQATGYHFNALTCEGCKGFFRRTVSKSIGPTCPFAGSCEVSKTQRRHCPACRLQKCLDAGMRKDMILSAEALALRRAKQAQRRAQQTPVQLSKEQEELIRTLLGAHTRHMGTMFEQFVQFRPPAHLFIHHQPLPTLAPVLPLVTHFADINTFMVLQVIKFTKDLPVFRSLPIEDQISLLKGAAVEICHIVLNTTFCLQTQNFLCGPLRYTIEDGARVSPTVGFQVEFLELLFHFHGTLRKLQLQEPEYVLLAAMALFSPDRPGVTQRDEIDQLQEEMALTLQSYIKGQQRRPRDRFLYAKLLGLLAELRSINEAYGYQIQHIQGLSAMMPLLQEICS
# Procedure, shortened: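 Agonist mode in presence of hCAR antagonist PK11195 (0.75 µM final): test substances, 24 h, 37 °C, on HepG2-CYP2B6-hCAR cells. Same-well readouts: fluorescence viability, then ONE-Glo luminescence; CITCO as reference agonist.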
smiles,measurement,setting,value
Cc1cc(N2CCN([C@@H]3CN[C@H](C(=O)N4CCSC4)C3)CC2)n(-c2ccccc2)n1,Potency,[1],inactive
CC1CC[C@]2(C(=O)O)CC[C@]3(C(=O)O)C(=CCC4[C@@]5(C)CC[C@H](OC6OC(C)C(O)C(OC7OC(CO)C(O)C(O)C7O)C6O)C(C)(C)C5CC[C@]43C)C2C1C (some centres not stated),Potency,[2],inactive
same,outcome,[3],inactive
same,outcome,[4],inactive
same,outcome,[5],inactive
O=C(COc1cccc2c(=O)[nH]ccc12)c1ccccc1,Potency,[1],inactive
OC[C@H]1O[C@@H](OC[C@H]2O[C@@H](OC/C=C/c3ccccc3)[C@H](O)[C@@H](O)[C@@H]2O)[C@@H](O)[C@@H]1O,Potency,[2],inactive
same,outcome,[3],inactive
same,outcome,[5],inactive
CC(C)=CCC[C@](C)(O)[C@H]1CC[C@]2(C)[C@@H]1[C@H](O)CC1[C@@]3(C)CC[C@H](O)C(C)(C)[C@@H]3[C@@H](O[C@@H]3O[C@H](CO)[C@@H](O)[C@H](O)[C@H]3O[C@@H]3O[C@H](CO)[C@@H](O)[C@H](O)[C@H]3O)C[C@]12C (some centres not stated),Potency,[2],inactive
same,outcome,[3],inactive
same,outcome,[4],inactive
same,outcome,[5],inactive
CC(C)=CCC[C@](C)(O[C@@H]1O[C@H](CO[C@@H]2O[C@H](CO)[C@@H](O)[C@H](O)[C@H]2O)[C@@H](O)[C@H](O)[C@H]1O)C1CC[C@]2(C)[C@@H]1[C@H](O)CC1[C@@]3(C)CC[C@H](O[C@@H]4O[C@H](CO)[C@@H](O)[C@H](O)[C@H]4O[C@@H]4O[C@H](CO)[C@@H](O)[C@H](O)[C@H]4O)C(C)(C)[C@@H]3CC[C@]12C (some centres not stated),"activity change, negative = cell killing",[2],-25.5% [at 9.23 µM]
same,outcome,[3],inactive
same,"activity change, negative = cytotoxicity",[4],3.8% [at 8.32 µM]
same,outcome,[5],inactive
